Compound activity (PubChem)
hcGAS lum = Primary biochemical luminescence assay for human cyclic GMP-AMP synthase inhibitors. Q8N884. inhibition, % at 12.5 µM. recombinant h-cGAS, ATP depletion, Kinase-Glo luminescence. hit rate 0.081% among 290,000. AID 1259398, 2018
mcGAS inh = cyclic GMP-AMP synthase inhibitors, mouse, primary biochemical chemiluminescence; hit rate 0.15% among 160,000; Q8C6L5; recombinant cGAS, Kinase-Glo ATP depletion luminescence; inhibition, % at 12.5 µM
Target sequence (Q8C6L5 whole entry, looked up): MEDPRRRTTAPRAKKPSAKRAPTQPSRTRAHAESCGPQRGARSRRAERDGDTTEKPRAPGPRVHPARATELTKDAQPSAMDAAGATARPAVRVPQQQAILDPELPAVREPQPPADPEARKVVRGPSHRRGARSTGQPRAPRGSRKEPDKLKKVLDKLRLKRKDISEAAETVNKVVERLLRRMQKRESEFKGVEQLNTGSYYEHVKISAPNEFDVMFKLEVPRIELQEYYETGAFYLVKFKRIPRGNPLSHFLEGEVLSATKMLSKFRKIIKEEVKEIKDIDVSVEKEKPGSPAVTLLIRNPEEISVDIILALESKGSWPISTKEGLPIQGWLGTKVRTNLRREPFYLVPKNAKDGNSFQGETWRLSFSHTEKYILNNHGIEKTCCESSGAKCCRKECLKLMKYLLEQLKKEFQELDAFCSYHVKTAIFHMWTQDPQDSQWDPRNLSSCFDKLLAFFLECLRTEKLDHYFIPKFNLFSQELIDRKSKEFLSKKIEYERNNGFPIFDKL
NPYLR7 ag = agonists of mosquito NPYLR7 receptor, primary screen, cell-based, Aedes aegypti, calcium fluorescence, mosquito biting behavior. Aedes aegypti neuropeptide Y-like receptor 7 (NPYLR7). HEK293T NPYLR7/Galpha15, GCaMP6s calcium fluorescence. activation, % at 10 µM. hit rate 0.15% among 270,000. AID 1259423, 2018; in the data active = activation above about 40%
Large screens that a line does not name were inactive; ! = not active in a repeat. Hits are enriched below; roughly 0.3% of the tested compounds scored in any of these assays. Rule as the data show it, unless noted: active = inhibition above about 40%; inactive = the rest.

O=C1C2CC=CCC2C(=O)N1CCc1ccccc1Cl (stereo not drawn)	none
O=C1SC(Nc2ccc(Br)cc2)C(=O)N1c1ccccc1 (stereo not drawn)	NPYLR7 ag 85
Cc1cc(C)c(C)c(OCCCNC(=O)N2CCN(S(=O)(=O)c3ccccc3[N+](=O)[O-])CC2)c1	none
O=C(c1nccc2ccccc12)N1CCN(CC2CCCC2)CC1	NPYLR7 ag 125.6 (no result: mcGAS inh)
CSc1ccc(CN2CCC2(C)C(=O)NC(C)(C)C)cc1 (stereo not drawn)	none (no result: mcGAS inh)
CCN(CC)c1cc(Cl)nc(SCc2cccc(C(=O)Nc3ccc(C)c(C)c3)c2)n1	none
N#Cc1cccc(SCCC(N)=O)c1	none (no result: mcGAS inh)
N#CC1C(=N)Oc2cc(O)ccc2C1c1ccccc1I (stereo not drawn)	NPYLR7 ag 82
CCOC(=O)CCC(=O)Nc1c(-c2cccc(F)c2)cn(Cc2ccccc2)c1C(=O)OCC	none
Cc1cc(C)nc(SCc2cc(=O)c(OC(=O)Cc3ccccc3)co2)n1	mcGAS inh 87
COCCn1c(C)cn2c3c(=O)n(Cc4ccc(Cl)cc4)c(=O)n(C)c3nc12	NPYLR7 ag 52
O=C(NCC1CCCO1)C1CCN(C2CCN(C3CCSCC3)CC2)CC1 (stereo not drawn)	none (no result: mcGAS inh)
Cc1cc(=O)[nH]c(N=C(NC(=O)c2ccccc2)Nc2ccc(Oc3ccccc3)cc2)n1	none
O=C1C=C2CCCCCCCCCC(C1)C2 (stereo not drawn)	none (no result: mcGAS inh)
COc1ccc(OC)c(CCNc2nc3cnc(-c4ccc(Cl)cc4)cc3n2C)c1	NPYLR7 ag 83.4
C=CCNC(=O)NC1CCN(c2ccccc2C(=O)NCCOC)CC1	none
O=C(CSc1nnc(-c2cccnc2)o1)c1ccc([N+](=O)[O-])cc1	none
CCN(CC)CCCC(C)NC(=O)c1cc(-c2ccc(OC)cc2)nc2cc(-c3ccc(Cl)cc3)nn12 (stereo not drawn)	none
COc1ccccc1-c1cc(C(=O)N2CCc3ccccc3C2)nc2cc(C(C)(C)C)nn12	mcGAS inh 84
O=C(NCc1ccccc1)C1CNCC1c1cccc(C(F)(F)F)c1 (stereo not drawn)	none (no result: mcGAS inh)
c1ccc2c(-c3cc(NC4CCNCC4)nc4[nH]ccc34)n[nH]c2c1	none
CCCc1[nH]n(-c2cccc(Cl)c2)c(=O)c1/C=C1\NC(=O)N(Cc2ccc(C)cc2)C1=O	none
CCCc1[nH]n(-c2ccc(Cl)cc2)c(=O)c1/C=C1\NC(=O)N(Cc2ccc(C)cc2)C1=O	NPYLR7 ag 45
O=C(CN1CSCC1=O)Nc1cc(Cl)ccc1Cl	none
COCCCn1c(C)cn2c3c(=O)n(Cc4ccc(Cl)cc4)c(=O)n(C)c3nc12	none (no result: mcGAS inh)
CC(C)c1cc(C(=O)N(C)Cc2ccsc2)c2ccccc2n1	none (no result: mcGAS inh)
O=C(CCCc1cccs1)N1CCCC(CNS(=O)(=O)c2cccs2)C1 (stereo not drawn)	none (no result: mcGAS inh)
Cc1[nH]c(S(=O)(=O)C(C)c2nnc(CC(C)C)o2)nc1Cc1ccccc1 (stereo not drawn)	none (no result: mcGAS inh)
COc1ccc(/C=C2\Oc3c(ccc4c3CN(CC3CCCO3)CO4)C2=O)cc1OC (stereo not drawn)	NPYLR7 ag 88
C=CCN1C(=O)/C(=C\c2ccc(N(C)C)cc2)SC1=S	none
O=C(OCN1C(=O)c2ccccc2C1=O)c1ccccc1	none (no result: mcGAS inh)
O=C1OC(c2ccc(Cl)c([N+](=O)[O-])c2)=N/C1=C\c1cc2cc3c4c(c2oc1=O)CCCN4CCC3	NPYLR7 ag 123
COc1cc(OC)cc(C(=O)OCCN(C)C2=NS(=O)(=O)c3ccccc32)c1	none
O=C(CN1C(=O)SC(=Cc2ccc(N3CCCCCC3)o2)C1=O)N1CCCCCC1	NPYLR7 ag 45 (no result: mcGAS inh)
COc1ccc(CCN2COc3ccc4c(c3C2)O/C(=C\c2cccnc2)C4=O)cc1	NPYLR7 ag 46
Cc1cccc(CC(=O)Oc2coc(CSc3nc(C)cc(C)n3)cc2=O)c1	none
CN1CCN(N=Cc2ccc(O)cc2)CC1	none
CCOC(=O)N1CCN(C(=O)CN2CCCc3c(C(N)=O)cccc32)CC1	none (no result: mcGAS inh)
OCC1OC(Oc2ccccc2Cl)C(O)C(O)C1O (stereo not drawn)	none
O=C(NNC(=S)NC1CC2CCC1C2)C1CC1 (stereo not drawn)	none (no result: mcGAS inh)
CN(C(=O)c1ccc(N2CCCC2)c([N+](=O)[O-])c1)C1CCCCC1	none
COc1cccc(C(=O)NC(C)C23CC4CC(CC(C4)C2)C3)c1 (stereo not drawn)	none (no result: mcGAS inh)
CCOc1ccc(NC(C)=O)cc1	NPYLR7 ag 71! (no result: mcGAS inh)
CC(=NCCCn1ccnc1)c1c(-c2ccccc2)[nH]n(-c2nc3ccccc3s2)c1=O	none
O=C1/C(=C/c2ccc(Cl)cc2)C=C(c2ccccc2)N1c1cccc(Br)c1	none
O=[Si]=O	mcGAS inh 42
COc1ccc([N+](=O)[O-])cc1NC(=O)CCl	mcGAS inh 44
O=C(c1ccc(CSCc2ccc(Cl)c(Cl)c2)cc1)N1C2CCC1CC(Oc1ccc(F)cc1F)C2 (stereo not drawn)	none
COc1cc(NC(=O)c2ccco2)c(OC)cc1Cl	none (no result: mcGAS inh)
C=C(Br)Cn1c(C2CC(=O)N(c3ccc(C)cc3)C2)nc2ccccc21 (stereo not drawn)	none
Cc1ncsc1CCN(C)C(=O)c1cn(CCC2CCCCC2)nn1	none (no result: NPYLR7 ag)
COc1ccc(CN2COc3ccc4c(c3C2)O/C(=C\c2ccncc2)C4=O)cc1OC	none
Cn1c(O)c(C=Nc2sc3c(c2C#N)CCC3)c(=O)n(C)c1=O	none
O=C(Nc1ncccc1O)c1nc(-c2ccccc2)n2c1CCCCC2	hcGAS lum 65.8
N=C1/C(=C\c2ccco2)C(=O)N=C2SC(Cc3cccs3)=NN12	hcGAS lum 52 (no result: mcGAS inh)
O=C(O)c1cc(O)c2c(O)c3c(O[C@H]4O[C@H](CO)[C@@H](O)[C@H](O)[C@H]4O)cccc3c(-c3c4cc(C(=O)O)cc(O)c4c(O)c4c(O[C@H]5O[C@H](CO)[C@@H](O)[C@H](O)[C@H]5O)cccc34)c2c1	hcGAS lum 42.4! (no result: mcGAS inh)
CCCc1[nH]n(-c2ccc(Cl)c(Cl)c2)c(=O)c1/C=C1\NC(=O)N(Cc2ccc(C)cc2)C1=O	NPYLR7 ag 56
CCCCC1CCC(C(=O)Nc2cc(=O)n(-c3ccccc3)nc2C(=O)OCC)CC1 (stereo not drawn)	none (no result: NPYLR7 ag)
N=C1/C(=C\c2ccc(Br)o2)C(=O)N=C2SC(Cc3cccs3)=NN12	none (no result: mcGAS inh)
O=C(Nc1nnc(SCC2CC2)s1)C1CCCC1	none
CC1=NN(c2cccc(C(=O)O)c2)C(=O)/C1=C\c1ccc(-c2ccccc2C(=O)O)o1	mcGAS inh 64
COc1cc(OC)c(OC)cc1/C=C1/SC(=S)N(CC(=O)O)C1=O	NPYLR7 ag 59
O=c1cc(O)c2ccc(O)cc2o1	none
O=C(CCl)Nc1ccc(Cl)cc1[N+](=O)[O-]	none
C=CCN1C(=O)C(=Cc2ccncc2)SC1=S	none (no result: mcGAS inh)
CC1(C(=O)NCc2ccco2)CCN1C(=O)C1(c2ccc(Cl)cc2)CC1 (stereo not drawn)	none
